Results from PubChem BioAssay (NCI).
Compounds without any hit were thinned out: in the full panel of roughly 83,000, 20% have a hit.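 Each cell line was grown in a 96-well plate and treated with one concentration of compound for 48 hours. Values below 10 were considered active.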 Calls of active or inactive are those of the source.

Legend:
Assay in all cases: NCI-60 one-dose screen, 48 h (100 = growth as untreated, 0 = no growth, -100 = all killed)
Details in all cases: 10 µM
NCI-H23 lung = test system: NCI-H23 lung
NCI-H226 lung = test system: NCI-H226 lung
NCI-H322M lung = test system: NCI-H322M lung
HOP-62 NSCLC = test system: HOP-62 NSCLC
NCI-H460 lung = test system: NCI-H460 lung
NCI-H522 lung = test system: NCI-H522 lung
A549/ATCC NSCLC = test system: A549/ATCC NSCLC
786-0 renal = test system: 786-0 renal
COLO 205 colon = test system: COLO 205 colon
DU-145 prostate = test system: DU-145 prostate
K-562 leukemia = test system: K-562 leukemia
MALME-3M melanoma = test system: MALME-3M melanoma
MDA-MB-231 breast = test system: MDA-MB-231 breast
RXF 393 renal = test system: RXF 393 renal
SF-268 CNS = test system: SF-268 CNS
SF-295 CNS = test system: SF-295 CNS
SF-539 CNS = test system: SF-539 CNS
UACC-257 melanoma = test system: UACC-257 melanoma
M14 melanoma = test system: M14 melanoma
HCT-15 colon = test system: HCT-15 colon

Measured: growth

CCCCCCN(CCCCCC)CC(O)c1ccc2c3c(cccc13)CC2 (stereo not given)
inactive: NCI-H23 lung 30.5% | NCI-H226 lung 69.9% | NCI-H322M lung 65.9% | HOP-62 NSCLC 85.2% | NCI-H460 lung 42.6% | NCI-H522 lung 30.1% | A549/ATCC NSCLC 64.1% | 786-0 renal 43.1% | COLO 205 colon 64.1% | DU-145 prostate 76.4% | K-562 leukemia 46.2% | MALME-3M melanoma 71.7% | MDA-MB-231 breast 72.9% | RXF 393 renal 67.2% | SF-268 CNS 76.4% | SF-295 CNS 49.4% | SF-539 CNS 70% | UACC-257 melanoma 67.9% | M14 melanoma 28.2% | HCT-15 colon 44.2%

Cc1cc(Cc2cc(C)c(O)c(C)c2)cc(C)c1O
inactive: NCI-H23 lung 74.1% | NCI-H226 lung 96.6% | NCI-H322M lung 68.2% | HOP-62 NSCLC 49.8% | NCI-H460 lung 29.1% | NCI-H522 lung 28.5% | A549/ATCC NSCLC 36.8% | 786-0 renal 56.2% | COLO 205 colon 104% | DU-145 prostate 78.3% | K-562 leukemia 13.2% | MALME-3M melanoma 46.5% | MDA-MB-231 breast 59.6% | RXF 393 renal 58.1% | SF-268 CNS 64.1% | SF-295 CNS 42.6% | SF-539 CNS 37.2% | UACC-257 melanoma 51.5% | M14 melanoma 29.9% | HCT-15 colon 38.2%

O=S(=O)(NCCNc1nccc(-c2c(-c3ccc(F)cc3)nc3sccn23)n1)c1ccc2ccccc2c1
inactive: NCI-H23 lung 90.8% | NCI-H226 lung 92.7% | NCI-H322M lung 73% | HOP-62 NSCLC 88.5% | NCI-H460 lung 55% | NCI-H522 lung 75.5% | A549/ATCC NSCLC 43.8% | 786-0 renal 89.4% | COLO 205 colon 57.4% | DU-145 prostate 78.8% | K-562 leukemia 54.6% | MALME-3M melanoma 81.2% | MDA-MB-231 breast 98.3% | RXF 393 renal 91.3% | SF-268 CNS 68.3% | SF-295 CNS 68.2% | SF-539 CNS 104% | UACC-257 melanoma 71% | M14 melanoma 82.9% | HCT-15 colon 76.4%

Cc1cccc2c1O/C(=C\c1ccc([N+](=O)[O-])o1)C2=O
active: NCI-H23 lung -39.8% | NCI-H226 lung -57.8% | HOP-62 NSCLC -25.6% | NCI-H460 lung -58.5% | NCI-H522 lung -77.4% | A549/ATCC NSCLC -12.2% | 786-0 renal -39.5% | COLO 205 colon -84.3% | DU-145 prostate -62.7% | K-562 leukemia -44.2% | MALME-3M melanoma -32.4% | MDA-MB-231 breast -47.3% | RXF 393 renal -80.8% | SF-268 CNS -39.8% | SF-539 CNS -59.2% | UACC-257 melanoma -65% | M14 melanoma -54.1% | HCT-15 colon -55.2%
inactive: NCI-H322M lung 37.9% | SF-295 CNS 31.1%

Fc1ccc2nc(-c3nc(-c4ccccc4)n4ccccc34)[nH]c2c1
inactive: NCI-H23 lung 57% | COLO 205 colon 16.1% | SF-539 CNS 27.3% | M14 melanoma 27.7% | HCT-15 colon 20.4%
active: NCI-H226 lung -11.9% | NCI-H322M lung -9.9% | HOP-62 NSCLC -76.2% | NCI-H460 lung -57% | NCI-H522 lung -41.2% | A549/ATCC NSCLC -22.6% | 786-0 renal 0.317% | DU-145 prostate -6.4% | K-562 leukemia 8.58% | MALME-3M melanoma -57.7% | MDA-MB-231 breast -3.47% | RXF 393 renal -25.7% | SF-268 CNS -38.6% | SF-295 CNS -28% | UACC-257 melanoma -17.4%

COc1ccc(-c2nn(-c3cccc(NC(=O)c4ccc5c(c4)OCCO5)c3)cc2-c2ccncc2)cc1Cl
active: NCI-H460 lung 9.42% | NCI-H522 lung -32.2% | COLO 205 colon -6.14% | MALME-3M melanoma 4.38% | RXF 393 renal 0.93% | SF-295 CNS -26% | SF-539 CNS -20.7%
inactive: NCI-H23 lung 45.9% | NCI-H226 lung 47.6% | NCI-H322M lung 54.4% | HOP-62 NSCLC 30.9% | A549/ATCC NSCLC 18.7% | 786-0 renal 14.7% | DU-145 prostate 39.8% | K-562 leukemia 18.4% | MDA-MB-231 breast 27.2% | SF-268 CNS 34.8% | UACC-257 melanoma 34.9% | M14 melanoma 13.5% | HCT-15 colon 32.8%

COc1ccc(-c2cc(-c3ccc(N(C)C)cc3)c(C#N)c(N3CCCC3)n2)cc1
active: RXF 393 renal -2.09%
inactive: NCI-H23 lung 93.6% | NCI-H226 lung 82.5% | NCI-H322M lung 92.3% | HOP-62 NSCLC 99.7% | NCI-H460 lung 69.9% | NCI-H522 lung 69.4% | A549/ATCC NSCLC 77.2% | 786-0 renal 95.6% | COLO 205 colon 65.9% | DU-145 prostate 86.8% | K-562 leukemia 69.3% | MALME-3M melanoma 122% | MDA-MB-231 breast 64.1% | SF-268 CNS 96.7% | SF-295 CNS 93.8% | SF-539 CNS 88.8% | UACC-257 melanoma 88% | M14 melanoma 73.3% | HCT-15 colon 71.4%

CC(C)N(CCNc1nc(C(Cl)(Cl)Cl)nc2cc(Cl)ccc12)C(C)C
inactive: NCI-H322M lung 33.5%
active: NCI-H23 lung -0.581% | NCI-H226 lung 0.531% | HOP-62 NSCLC -41.4% | NCI-H460 lung -45.6% | NCI-H522 lung -68.4% | A549/ATCC NSCLC -41.6% | 786-0 renal -76.4% | COLO 205 colon -89.8% | DU-145 prostate -15% | K-562 leukemia -53.9% | MALME-3M melanoma -28% | MDA-MB-231 breast -66.4% | RXF 393 renal -19% | SF-268 CNS 0.341% | SF-295 CNS -64.9% | SF-539 CNS -33.7% | UACC-257 melanoma -64.7% | M14 melanoma -68.7% | HCT-15 colon -38.4%

COc1ccc(-c2nsc3c2NC(=O)CC3c2ccc(F)cc2)cc1 (stereo not given)
inactive: NCI-H23 lung 59.5% | NCI-H226 lung 75.2% | NCI-H322M lung 39.6% | HOP-62 NSCLC 44.3% | NCI-H460 lung 17.2% | A549/ATCC NSCLC 27.2% | 786-0 renal 57.5% | DU-145 prostate 58.7% | K-562 leukemia 10.1% | MALME-3M melanoma 31.1% | MDA-MB-231 breast 68.7% | RXF 393 renal 62.9% | SF-268 CNS 63.4% | SF-295 CNS 37.5% | SF-539 CNS 43.9% | UACC-257 melanoma 58.3% | M14 melanoma 24% | HCT-15 colon 24.4%
active: NCI-H522 lung 3.06% | COLO 205 colon 9.44%

CN(CCc1ccccn1)c1ccccc1
inactive: NCI-H23 lung 110% | NCI-H226 lung 113% | NCI-H322M lung 113% | HOP-62 NSCLC 104% | NCI-H460 lung 118% | NCI-H522 lung 109% | A549/ATCC NSCLC 99.7% | 786-0 renal 98.5% | COLO 205 colon 104% | DU-145 prostate 121% | K-562 leukemia 95.2% | MALME-3M melanoma 168% | MDA-MB-231 breast 105% | RXF 393 renal 120% | SF-268 CNS 124% | SF-295 CNS 116% | SF-539 CNS 94.1% | UACC-257 melanoma 99.7% | M14 melanoma 100% | HCT-15 colon 89.8%

COc1ccc2c(c1OC)O/C(=C\c1ncc([N+](=O)[O-])n1C)C2=O
active: NCI-H23 lung -17.1% | NCI-H460 lung -20.8% | NCI-H522 lung -54.5% | COLO 205 colon -55.6% | DU-145 prostate -24.7% | MALME-3M melanoma -68.9% | MDA-MB-231 breast -20.7% | RXF 393 renal -65.7% | SF-268 CNS -5.54% | UACC-257 melanoma -55.8% | M14 melanoma -59.1% | HCT-15 colon 1.65%
inactive: NCI-H226 lung 66.6% | NCI-H322M lung 84.1% | HOP-62 NSCLC 56% | A549/ATCC NSCLC 19.3% | 786-0 renal 17.9% | K-562 leukemia 28.8% | SF-295 CNS 55.3% | SF-539 CNS 63.5%

CC(C)(C)c1ccc(N2CSC(=S)N(c3ccc(C(C)(C)C)cc3)C2)cc1
inactive: NCI-H23 lung 86.5% | NCI-H226 lung 93.2% | NCI-H322M lung 86.7% | HOP-62 NSCLC 88.2% | NCI-H460 lung 91.7% | A549/ATCC NSCLC 38% | 786-0 renal 103% | COLO 205 colon 92.5% | DU-145 prostate 123% | K-562 leukemia 90.1% | MALME-3M melanoma 85.8% | MDA-MB-231 breast 97.4% | RXF 393 renal 144% | SF-268 CNS 109% | SF-295 CNS 99.9% | SF-539 CNS 97.9% | M14 melanoma 95.9% | HCT-15 colon 94.7%
active: NCI-H522 lung -14.2% | UACC-257 melanoma -6.73%

Cc1ccc(-c2n[nH]c(=O)c3noc(-c4ccc(C)cc4)c23)cc1
inactive: NCI-H23 lung 61.8% | NCI-H226 lung 80.9% | NCI-H322M lung 49.5% | HOP-62 NSCLC 29.2% | NCI-H460 lung 17.3% | NCI-H522 lung 16.4% | A549/ATCC NSCLC 36.8% | 786-0 renal 48.4% | DU-145 prostate 25.2% | K-562 leukemia 13.2% | MALME-3M melanoma 26.4% | MDA-MB-231 breast 58.1% | RXF 393 renal 38% | SF-268 CNS 53.5% | SF-295 CNS 49.3% | UACC-257 melanoma 55.9% | M14 melanoma 28.8% | HCT-15 colon 33.1%
active: COLO 205 colon -25.1% | SF-539 CNS 3%

O=C(Nc1ccc(CO)cc1)c1ccccc1Nc1ccnc(C(F)(F)F)c1
inactive: NCI-H23 lung 96.5% | NCI-H226 lung 105% | NCI-H322M lung 113% | HOP-62 NSCLC 95.4% | NCI-H460 lung 103% | NCI-H522 lung 93.7% | A549/ATCC NSCLC 99.5% | 786-0 renal 102% | COLO 205 colon 104% | DU-145 prostate 106% | K-562 leukemia 93.7% | MALME-3M melanoma 92.5% | MDA-MB-231 breast 96.9% | RXF 393 renal 120% | SF-268 CNS 99.3% | SF-295 CNS 111% | SF-539 CNS 101% | UACC-257 melanoma 102% | M14 melanoma 99.8% | HCT-15 colon 103%

N=C(N)c1ccc(-c2ccc(-c3cccs3)s2)s1
active: NCI-H322M lung -29.8% | HOP-62 NSCLC -67.4% | NCI-H460 lung -82.2% | NCI-H522 lung -69.5% | A549/ATCC NSCLC -63.2% | 786-0 renal -88.6% | COLO 205 colon -93.8% | DU-145 prostate -91.6% | K-562 leukemia -68% | MALME-3M melanoma -73.9% | MDA-MB-231 breast -74.3% | RXF 393 renal -91.7% | SF-268 CNS -29.3% | SF-295 CNS -79.5% | UACC-257 melanoma -68.5% | M14 melanoma -79.5% | HCT-15 colon -68.4%
inactive: NCI-H23 lung 51.8% | NCI-H226 lung 74.2% | SF-539 CNS 25.9%
